{
  "source": "the supplement of paper PMC3545927",
  "molecular_target": "furin, P09958",
  "sequence (P09958 whole entry, the tested form may be a part)": "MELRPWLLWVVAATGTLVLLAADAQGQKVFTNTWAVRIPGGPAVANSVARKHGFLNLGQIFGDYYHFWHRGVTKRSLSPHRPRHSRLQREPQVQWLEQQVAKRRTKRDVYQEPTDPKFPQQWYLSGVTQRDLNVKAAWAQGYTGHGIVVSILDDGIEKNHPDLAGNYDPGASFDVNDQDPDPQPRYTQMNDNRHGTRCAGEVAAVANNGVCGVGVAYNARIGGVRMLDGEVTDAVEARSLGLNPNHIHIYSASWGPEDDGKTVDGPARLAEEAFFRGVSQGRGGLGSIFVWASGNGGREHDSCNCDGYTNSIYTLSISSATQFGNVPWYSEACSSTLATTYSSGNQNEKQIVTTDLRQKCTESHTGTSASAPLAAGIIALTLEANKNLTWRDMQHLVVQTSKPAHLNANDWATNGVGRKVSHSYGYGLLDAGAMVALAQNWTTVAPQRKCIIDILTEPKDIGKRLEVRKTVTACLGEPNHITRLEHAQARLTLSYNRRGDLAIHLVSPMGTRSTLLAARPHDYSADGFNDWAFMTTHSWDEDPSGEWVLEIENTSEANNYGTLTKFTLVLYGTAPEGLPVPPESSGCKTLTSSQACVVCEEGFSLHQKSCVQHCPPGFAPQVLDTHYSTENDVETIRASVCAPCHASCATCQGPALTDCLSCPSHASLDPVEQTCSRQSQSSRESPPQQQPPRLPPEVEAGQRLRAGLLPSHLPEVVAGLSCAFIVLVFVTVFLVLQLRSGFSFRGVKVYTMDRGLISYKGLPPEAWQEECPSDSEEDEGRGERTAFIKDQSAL",
  "experiment": "furin cleavage Z-score vs untreated control; higher = more cleavage, active = 3.5 or more, inactive = 1 or less, 8 variable residues between constant flanks",
  "in_short": "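Peptides 8 residues long, fused to a cDNA oligonucleotide, were fixed to magnetic beads by the N-terminus and exposed to purified furin. The 0.01 ml reactions contained 50 mM HEPES pH 7.5 with CaCl2 and NaCl at 1:10 enzyme:substrate and ran 7.5, 15 or 30 min. For the cleavage Z-score, log counts of sequenced released DNA were compared with furin-free reactions, lowess-adjusted and scaled by median absolute deviation.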",
  "note": "Some of the results follow. How many sequences the whole screen found active is unknown.",
  "data": [
    {"sequence": "CAMEECLQHLAGNASASA", "note": "[HC24]", "values": [
      {"measurement": "furin cleavage Z-score", "setting": "7.5 min", "value": "0.426 (inactive)"},
      {"measurement": "furin cleavage Z-score", "setting": "15 min", "value": "0.849 (inactive)"},
      {"measurement": "furin cleavage Z-score", "setting": "30 min", "value": 1.01}
    ]},
    {"sequence": "CAMEECIQHLAGNASASA", "note": "[HC25]", "values": [
      {"measurement": "furin cleavage Z-score", "setting": "7.5 min", "value": 2.89},
      {"measurement": "furin cleavage Z-score", "setting": "15 min", "value": "0.509 (inactive)"},
      {"measurement": "furin cleavage Z-score", "setting": "30 min", "value": 1.63}
    ]},
    {"sequence": "CARKKRPGGGAGNASASA", "note": "[FS-2344]", "values": [
      {"measurement": "furin cleavage Z-score", "setting": "7.5 min", "value": "0.0138 (inactive)"},
      {"measurement": "furin cleavage Z-score", "setting": "15 min", "value": "0.394 (inactive)"},
      {"measurement": "furin cleavage Z-score", "setting": "30 min", "value": "-0.0781 (inactive)"}
    ]},
    {"sequence": "CARTYRWLSAAGNASASA", "note": "[FS-2192]", "values": [
      {"measurement": "furin cleavage Z-score", "setting": "7.5 min", "value": "-0.657 (inactive)"},
      {"measurement": "furin cleavage Z-score", "setting": "15 min", "value": 1.48},
      {"measurement": "furin cleavage Z-score", "setting": "30 min", "value": "0.201 (inactive)"}
    ]},
    {"sequence": "CASSASQLSAAGNASASA", "note": "[HC1261]", "values": [
      {"measurement": "furin cleavage Z-score", "setting": "7.5 min", "value": "0.811 (inactive)"},
      {"measurement": "furin cleavage Z-score", "setting": "15 min", "value": "-0.271 (inactive)"},
      {"measurement": "furin cleavage Z-score", "setting": "30 min", "value": "-1.07 (inactive)"}
    ]},
    {"sequence": "CAMKKRDLSAAGNASASA", "note": "[FS-2872]", "values": [
      {"measurement": "furin cleavage Z-score", "setting": "7.5 min", "value": "4.25 (active)"},
      {"measurement": "furin cleavage Z-score", "setting": "15 min", "value": "5.63 (active)"},
      {"measurement": "furin cleavage Z-score", "setting": "30 min", "value": "4.84 (active)"}
    ]},
    {"sequence": "CARKKRIVTGAGNASASA", "note": "[FS-2342]", "values": [
      {"measurement": "furin cleavage Z-score", "setting": "7.5 min", "value": "4.57 (active)"},
      {"measurement": "furin cleavage Z-score", "setting": "15 min", "value": "4.97 (active)"},
      {"measurement": "furin cleavage Z-score", "setting": "30 min", "value": "5.79 (active)"}
    ]},
    {"sequence": "CARKKRSTSAAGNASASA", "note": "[FU2]", "values": [
      {"measurement": "furin cleavage Z-score", "setting": "7.5 min", "value": "12.7 (active)"},
      {"measurement": "furin cleavage Z-score", "setting": "15 min", "value": "14.1 (active)"},
      {"measurement": "furin cleavage Z-score", "setting": "30 min", "value": "8.12 (active)"}
    ]},
    {"sequence": "CARKGKSSSAAGNASASA", "note": "[FS-1725]", "values": [
      {"measurement": "furin cleavage Z-score", "setting": "7.5 min", "value": "-1.17 (inactive)"},
      {"measurement": "furin cleavage Z-score", "setting": "15 min", "value": "-1.17 (inactive)"},
      {"measurement": "furin cleavage Z-score", "setting": "30 min", "value": "-0.784 (inactive)"}
    ]},
    {"sequence": "CARKKRTTSAAGNASASA", "note": "[FS-2345]", "values": [
      {"measurement": "furin cleavage Z-score", "setting": "7.5 min", "value": "8.37 (active)"},
      {"measurement": "furin cleavage Z-score", "setting": "15 min", "value": "8.69 (active)"},
      {"measurement": "furin cleavage Z-score", "setting": "30 min", "value": "6.28 (active)"}
    ]},
    {"sequence": "CASGKPAIIPAGNASASA", "note": "[HC1005]", "values": [
      {"measurement": "furin cleavage Z-score", "setting": "7.5 min", "value": "-1.38 (inactive)"},
      {"measurement": "furin cleavage Z-score", "setting": "15 min", "value": "-0.473 (inactive)"},
      {"measurement": "furin cleavage Z-score", "setting": "30 min", "value": "0.121 (inactive)"}
    ]},
    {"sequence": "CATTPCSCSWAGNASASA", "note": "[HC1900]", "values": [
      {"measurement": "furin cleavage Z-score", "setting": "7.5 min", "value": "-1.59 (inactive)"},
      {"measurement": "furin cleavage Z-score", "setting": "15 min", "value": "-2.52 (inactive)"},
      {"measurement": "furin cleavage Z-score", "setting": "30 min", "value": "-0.421 (inactive)"}
    ]}
  ]
}
